Bioassay records: PubChem BioAssay, several laboratories
The list is not random: actives were taken first. Their share in the collection is about 3.8%.
Pemphigus Ab inh – human desmoglein-3 autoantibody binding inhibition; P32926; AID 588358; 310,000 tested, 0.48% active; binding (percent of control), % at 10 µM; DSG3-coupled beads, scFv-anti-DSG3-GFP binding, flow cytometry; stronger effect = lower value;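 active means binding more than 3 SD below its plate's average and above zero; inconclusive means below that plate limit but binding exactly zero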;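 further: hits lower antibody fragment binding to DSG3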
PAFAH1B2 FP inh – inhibitors of human PAFAH1B2 | P68402 | recombinant PAFAH1B2, FP-rhodamine activity probe, fluorescence polarization | inhibition, % at 3.39 µM | 340,000 tested, 1.2% active | AID 492953;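 active means inhibition above the mean of all tested compounds plus 3 SD, cut at about 24% in these data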
PAFAH1B3 FP inh – inhibitors of human PAFAH1B3 | Q15102 | recombinant PAFAH1B3, FP-rhodamine probe, fluorescence polarization | inhibition, % at 3.39 µM | 340,000 tested, 0.28% active;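 active means inhibition above the screen-wide average of all tested compounds plus 3 SD, cut at about 25% in these data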
Target sequence (Q15102 whole entry, looked up): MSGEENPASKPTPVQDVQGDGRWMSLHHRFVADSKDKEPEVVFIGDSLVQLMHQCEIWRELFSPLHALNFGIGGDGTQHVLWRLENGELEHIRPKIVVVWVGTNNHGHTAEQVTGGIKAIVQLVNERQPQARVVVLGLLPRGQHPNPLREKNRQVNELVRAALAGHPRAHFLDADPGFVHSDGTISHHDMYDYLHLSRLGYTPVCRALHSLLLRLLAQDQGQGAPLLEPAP
PAFAH2 FP inh – inhibitors of human PAFAH2. 340,000 tested, 0.99% active. Q99487. inhibition, % at 3.39 µM. AID 492956. recombinant PAFAH2, FP-rhodamine activity probe, fluorescence polarization;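 active means inhibition above the mean over all tested compounds plus 3 SD, cut at about 30% in these data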;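 further: inhibitors block probe labeling of enzyme so polarization drops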
pPAFAH FP inh – inhibitors of human plasma PAF acetylhydrolase (pPAFAH); Q13093; recombinant pPAFAH, FP-rhodamine probe fluorescence polarization; inhibition, % at 3.39 µM; 330,000 tested, 1.5% active; AID 463082;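 active means inhibition above the mean inhibition across the screen plus 3 SD, cut at about 25% in these data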;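 further: inhibitors block binding of the rhodamine activity-based probe so polarization drops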
Target sequence (Q13093 whole entry, looked up): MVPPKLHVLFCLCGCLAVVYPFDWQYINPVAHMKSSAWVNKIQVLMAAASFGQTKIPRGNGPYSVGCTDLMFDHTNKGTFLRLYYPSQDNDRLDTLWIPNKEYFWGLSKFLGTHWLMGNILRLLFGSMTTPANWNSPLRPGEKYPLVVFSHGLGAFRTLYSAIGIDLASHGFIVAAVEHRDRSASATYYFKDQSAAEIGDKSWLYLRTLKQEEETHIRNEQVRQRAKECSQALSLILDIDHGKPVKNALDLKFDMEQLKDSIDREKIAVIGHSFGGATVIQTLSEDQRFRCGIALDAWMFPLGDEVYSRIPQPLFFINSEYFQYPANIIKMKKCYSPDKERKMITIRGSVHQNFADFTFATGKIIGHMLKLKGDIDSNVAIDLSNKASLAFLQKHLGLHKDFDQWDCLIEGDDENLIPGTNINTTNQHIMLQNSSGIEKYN
PfM18AAP inh – blocks P. falciparum M18 aspartyl aminopeptidase. recombinant PfM18AAP, H-Glu-NHMec fluorogenic cleavage. inhibition, % at 7.35 µM. 290,000 tested, 1.2% active;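 active means inhibition above the campaign mean inhibition over all tested compounds plus 3 SD, cut at about 28% in these data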
PAFAH2 confirm – confirmation of human PAFAH2 inhibitors; recombinant PAFAH2, FP-rhodamine activity probe, fluorescence polarization; 2,300 tested, 65% active; inhibition, % at 3.39 µM; shares compounds with PAFAH2 FP inh;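 active means mean inhibition over three repeats above a set limit taken from the earlier primary screen, cut at about 30% in these data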;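 further: inhibitor blocks binding of rhodamine activity probe so polarization falls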
Large screens that a line does not name were inactive (follow-up assays come after a bar, where shown).

CN(Cc1nc2ccccc2c(=O)[nH]1)C(=O)COc1ccccc1Cc1ccccc1	none (no result: PfM18AAP inh)
O=C(COC(=O)/C=C/c1ccccc1)Nc1ccc2c(c1)OCCO2	Pemphigus Ab inh -4.7, PAFAH2 FP inh 69 (no result: PfM18AAP inh) | PAFAH2 confirm 56
COc1cccc(OC)c1C(=O)OCC(=O)NCC(C)C	none
O=C(O)CC1c2ccccc2C=Cc2ccccc21	none (no result: PfM18AAP inh)
COc1ccc(C(=O)N/N=C/c2ccc3cccc(O)c3n2)cc1	PAFAH2 FP inh 35 | PAFAH2 confirm inactive
Clc1ccccc1Cc1noc(CN2CCN(Cc3ccccn3)CC2)n1	PAFAH2 FP inh 33 | PAFAH2 confirm inactive
O=C(COC(=O)/C=C/c1ccc(S(=O)(=O)N2CCOCC2)cc1)Nc1ccccc1F	PAFAH2 FP inh 59.5 (no result: PfM18AAP inh) | PAFAH2 confirm 42.1
O=C(COC(=O)c1cccc(N2C(=O)c3ccccc3C2=O)c1)Nc1ccccc1	PAFAH2 FP inh 70 | PAFAH2 confirm 71
CCOc1ncccc1C(=O)OCC(=O)Nc1cc(S(=O)(=O)N2CCOCC2)ccc1Cl	PAFAH2 FP inh 44.0 | PAFAH2 confirm 38.5
CCOc1ccc(NC(=S)NNC(=S)Nc2cccc(C(F)(F)F)c2)cc1	none
Cc1ccc(C(=O)OCC(=O)NC2CCCC(C)C2C)cc1S(=O)(=O)N1CCCCC1 (configuration not stated)	PAFAH2 FP inh 39 (no result: PfM18AAP inh) | PAFAH2 confirm inactive
O=C(NC(=S)NNC(=O)c1ccccc1O)c1ccccc1	PAFAH2 FP inh 31, PfM18AAP inh 30 | PAFAH2 confirm inactive
CCN(CC)S(=O)(=O)c1cccc(-n2c(O)c(C=Nc3ccccc3C(=O)O)c3ccccc3c2=O)c1	PAFAH2 FP inh 88.9 | PAFAH2 confirm 73.1
CCOC(=O)C1Nc2c(F)cc(C)cc2C2C=CCC12 (configuration not stated)	none (no result: Pemphigus Ab inh, PAFAH1B2 FP inh, PAFAH1B3 FP inh, PAFAH2 FP inh, PfM18AAP inh)
O=C(COC(=O)CNC(=O)c1ccc(Cl)c([N+](=O)[O-])c1)NCC1CCCO1 (configuration not stated)	none (no result: PfM18AAP inh)
Clc1ccc2c(NCc3ccccn3)ccnc2c1	none
Cc1ccc2nc(C(Cl)(Cl)Cl)nc(N/N=C/c3ccncc3)c2c1	none
C=CCNC(=S)Nc1cccc2[nH]ncc12	none (no result: Pemphigus Ab inh)
Cc1nnc(SCC(=O)NC2CCCc3c2cnn3-c2ccccc2F)o1 (configuration not stated)	none
CC(C)OCC1CC(CC(=O)Nc2ccc([N+](=O)[O-])cc2)C(=O)O1 (configuration not stated)	none
CCC(C)c1c(NS(=O)(=O)c2ccc(C)cc2)o[nH]c1=O (configuration not stated)	none (no result: pPAFAH FP inh, PfM18AAP inh)
Cc1ccc(C(=O)n2nc(-n3cccc3)c3c(C)cc(C)nc32)cc1	PAFAH2 FP inh 49 (no result: pPAFAH FP inh) | PAFAH2 confirm 51
CCCCCn1c(=O)c2ccccc2n2c(=S)[nH]nc12	none
CC1CCCC(C)N1C(=O)COC(=O)/C=C/c1ccc(Br)o1 (configuration not stated)	none (no result: PfM18AAP inh)
O=C(NC(=S)NNC(=O)c1ccccc1O)c1ccc([N+](=O)[O-])cc1	PAFAH2 FP inh 32, PfM18AAP inh 30 | PAFAH2 confirm inactive
O=C(COC(=O)c1cccc(S(=O)(=O)N2CCCCCC2)c1)Nc1ccccc1C(F)(F)F	PAFAH2 FP inh 58 (no result: PfM18AAP inh) | PAFAH2 confirm 36
CCN(CC)C(=O)C1CCC(CNS(=O)(=O)c2cccc3nsnc23)CC1 (configuration not stated)	none (no result: Pemphigus Ab inh)
CCCCNC(=O)COC(=O)c1ccc(Cl)c(S(=O)(=O)N2CCCC2)c1	PAFAH2 FP inh 44 | PAFAH2 confirm inactive
Cc1cccc(/C=C2/Sc3ccc(C(=O)NCCN4CCCC4)cc3NC2=O)c1	none
COc1ccccc1/C=C/C(=O)OCC(=O)N1c2ccccc2CC1C (configuration not stated)	PAFAH2 FP inh 34 (no result: PfM18AAP inh) | PAFAH2 confirm inactive
c1ccc2c(-c3ccc(OCCN4CCCCC4)cc3)c(-c3ccsc3)sc2c1	none (no result: Pemphigus Ab inh, PfM18AAP inh)
N#Cc1c(-c2ccco2)cc(-c2ccccc2)[nH]c1=O	none
CCc1ccccc1NC(=O)COC(=O)c1cccs1	PAFAH2 FP inh 80 | PAFAH2 confirm 76
O=C1c2cccc3c(N4CCCCC4)ccc(c23)C(=O)N1c1ccc(Cl)cn1	none (no result: Pemphigus Ab inh, PAFAH1B2 FP inh, PAFAH1B3 FP inh, PAFAH2 FP inh, pPAFAH FP inh)
N#Cc1cccc(NC(=O)COC(=O)c2cccc(N3C(=O)c4ccccc4C3=O)c2)c1	PAFAH2 FP inh 67 | PAFAH2 confirm 79
CCN(C[C@H]1N[C@@](C)(C(=O)OC)[C@H]2C(=O)N(C)C(=O)[C@@H]12)C(=O)Nc1ccc(C(F)(F)F)cc1	none (no result: PfM18AAP inh)
O=C(CCn1c(=O)oc2ccccc21)Nc1cccc(Cl)c1	PAFAH2 FP inh 43 | PAFAH2 confirm inactive
O=C(CNC(=S)N(CCCN1CCOCC1)Cc1cccs1)NCc1ccc(Cl)cc1	PAFAH2 FP inh 48 | PAFAH2 confirm 37
COc1ccc(NC(=O)O/N=C/c2ccc(N(C)C)cc2)cc1	none
COc1ccc(C2c3sc(=O)[nH]c3SC3C4CCC(C4)C23)cc1OC (configuration not stated)	none
Cc1ccc(/C=C2\S/C(=N/S(=O)(=O)c3cccs3)NC2=O)cc1	none
O=C(Nc1ccccc1C(=O)N1CCCCC1)NC1CCCCC1	none
NC(=O)COC(=O)c1ccccc1SCC(=O)NC1CCCCCC1	PAFAH2 FP inh 61 | PAFAH2 confirm 49
COC(=O)c1ccccc1NC1OC(=O)c2ccccc21 (configuration not stated)	none
Cc1ccc(NC2=C(NCCO)C(=O)c3ccccc3C2=O)cc1	none
O=C(Cn1nc(-c2ccccc2)oc1=O)OCC(=O)c1ccccc1	none (no result: PfM18AAP inh)
CCN(c1cccc(C)c1)S(=O)(=O)c1ccc2c(c1)NC(=O)CCS2	PAFAH2 FP inh 48 (no result: Pemphigus Ab inh) | PAFAH2 confirm 35
Cc1cccc(OCC2CCCN(Cc3nc(C4CC4)no3)C2)c1 (configuration not stated)	none
CN(C)S(=O)(=O)c1cccc(NC(=O)COC(=O)c2ccc3c(c2)OCO3)c1	PAFAH2 FP inh 55.1 | PAFAH2 confirm 56.5
Cn1c(SCc2ccccc2)nccc1=O	none (no result: pPAFAH FP inh, PfM18AAP inh)
O=C(COC(=O)/C=C/c1ccc(Cl)cc1)Nc1ccccc1	PAFAH2 FP inh 73 | PAFAH2 confirm 72
CCN(CC)C(=O)CSc1nc2c(sc(=S)n2-c2ccccc2)c(=O)n1-c1ccccc1OC	PAFAH2 FP inh 37 (no result: pPAFAH FP inh) | PAFAH2 confirm inactive
Cc1nn(-c2ccccc2)c(C)c1NC(=O)COC(=O)/C=C/c1ccccc1	PAFAH2 FP inh 38.6 (no result: PfM18AAP inh) | PAFAH2 confirm 32.3
COc1ccc(/C=C/C(=O)OCC(=O)NC(C)CCc2ccccc2)cc1 (configuration not stated)	PAFAH2 FP inh 68.5 (no result: PfM18AAP inh) | PAFAH2 confirm 55.2
CNC(=O)c1cc(Oc2ccc(NC(=O)Nc3ccc(Cl)c(C(F)(F)F)c3)cc2)ccn1	none (no result: PfM18AAP inh)
